Assay results: the OligoGym collection

target: ALDH9A1; test: pooled miR-30 sensor sort-seq; sequence = guide strand; details: shRNA

First: TTCACATCATTCCACAGCGTGG
Second: TATAACCAAACGATCCACCTGG
The sensor-assay potency score (higher = more potent) of the first is lower: -1.5 for the first, 0.155 for the second.

Going from TTAATTTGGGATCTTCAGGTAC to TCTCATGTAATATCCATCCTTT, the sensor-assay potency score (higher = more potent) falls from 0.221 to -0.314.

target: ALG10B; test: as above; details: shRNA

First: TATTTCAGAATTGCATATCTTT
Second: TTGCATAGCAACTCAGTTCACA
The sensor-assay potency score (higher = more potent) of the first is higher: -0.42 for the first, -0.443 for the second.

First: TAAAGTGTTGGAAATACTGCTA
Second: TAATTTTGCTAGGAGACAGGAG
The sensor-assay potency score (higher = more potent) of the first is higher: -0.0567 for the first, -0.56 for the second.

Compared with TTTCTGAGGAACTATAACAATG, TTCATGACTACTCCGATCGCCA is higher in sensor-assay potency score (higher = more potent): -1.85 for the first, -0.64 for the second.

Going from ACTATAACAATGAACAAGCATA to TTTTGTGCAATGACATTCCCTG, the sensor-assay potency score (higher = more potent) rises from -1.35 to 0.314.

target: ALG3; test: as above; details: shRNA

First: TGGGTCATTGAAGAGCCGCAGC
Second: ATAGATCAAGAAGACAAGCAGC
The sensor-assay potency score (higher = more potent) of the first is lower: -1.28 for the first, -0.15 for the second.

Going from ATAGTCATAGGTACCATTGATG to TAGGTACCATTGATGACGCCTT, the sensor-assay potency score (higher = more potent) falls from -0.727 to -0.738.

Going from AAGAGCAGCACATTCATCTTCA to TGAGGGTAGACTCAGGTCCTGA, the sensor-assay potency score (higher = more potent) falls from 0.161 to -1.65.

Compared with TTGATGACGCCTTCTACCTCGG, TATAGTCATAGGTACCATTGAT is lower in sensor-assay potency score (higher = more potent): -0.378 for the first, -0.777 for the second.

Compared with TATGTGTTCCAGGAGAGCTCGA, TAAAGATGTACACGAAACCAGC is lower in sensor-assay potency score (higher = more potent): -0.768 for the first, -1.12 for the second.

Compared with ATGTACACGAAACCAGCTGGGT, TAGAACTGGTAGTGGAGGGAGC is higher in sensor-assay potency score (higher = more potent): -1.42 for the first, -0.534 for the second.
